About 5,100 (2.5%) of roughly 200,000 compounds were called active.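 How the source made its calls: active means activation above the screen-wide mean activation plus 3 SD (cut at about 130% in these data); inactive means the rest.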 What follows is part of a selection rich in actives, with near analogues and random picks from the rest.
Assay: potentiators of IFN-gamma driven STAT1 reporter – cell-based, HTS, luciferase reporter, primary screen (AID 932);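 further: raw ratio to IFN-gamma control signal so 100% means no change and 0% no light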
Conditions: NIH 3T3 STAT1-luciferase reporter, luminescence, at 5.5 µM, hits give high values, 100% = IFN-gamma alone, no compound
With `CC(O)CNCCOc1cccc(Oc2ccccc2)c1` (stereo not given) the activation (% of control) was 102% (inactive). For `CC(=O)Nc1ccc(CN2CCN(Cc3ccc(F)c(F)c3)C(CCO)C2)cc1` (stereo not given), the activation (% of control) was 100% (inactive). For `CC(=O)Nc1ccc(S(=O)(=O)Nc2nc(-c3ccc(C(C)(C)C)cc3)cs2)cc1`, the activation (% of control) was 99% (inactive). With `CS(=O)(=O)n1nc(-c2ccco2)nc1N` the activation (% of control) was 105% (inactive). With `COc1ccc(-n2c(C)nc3c(cnn3-c3ccccc3)c2=O)cc1` the activation (% of control) was 88.7% (inactive). With `O=C(Nc1cccc(Cl)c1N1CCOCC1)c1ccc2c(c1)OCCO2` the activation (% of control) was 92.9% (inactive). In the case of `CSc1nc2ccc(NC(=O)c3c(F)cccc3F)cc2s1`, the activation (% of control) is reported as 145% (active). For `CCC(C)(C)C1CCC(=NNC(=O)c2ccc(Br)o2)CC1` (stereo not given), the activation (% of control) was 129% (active). With `Nc1nc(-c2sc3nc4c(cc3c2N)CCCC4)nc(N2CCOCC2)n1` the activation (% of control) was 153% (active). With `C=CCNC(=O)COC(=O)c1ccccc1C(=O)N(C)C1CCCCC1` the activation (% of control) was 95.6% (inactive). In the case of `CCCCc1ccc(NC(=S)NCCCN2CCOCC2)cc1`, the activation (% of control) is reported as 96.5% (inactive). For `C#CCOCCOCCOCCNc1nc(N2CCN(C(=O)[C@H](C(C)C)n3cc(CCO)nn3)CC2)nc(N2CCN(C(=O)[C@H]([C@@H](C)CC)n3cc(CCCN=C(N)N)nn3)CC2)n1`, the activation (% of control) was 100% (inactive). In the case of `C=CCC1(CC=C)CCCN1C(=O)CC1C(=O)NCCN1Cc1ccccc1OC` (stereo not given), the activation (% of control) is reported as 98.1% (inactive). For `COc1ccc2oc(-c3cccc(NC(=O)CSc4ccc(Cl)cc4)c3)nc2c1`, the activation (% of control) was 163% (active). For `COc1ccc2c(c1)CCc1c(C(=O)Nc3c(C)n(C)n(-c4ccccc4)c3=O)noc1-2`, the activation (% of control) was 106% (inactive). With `COc1ccc2nc(/N=C(\N)NC(=O)Nc3ccccc3)nc(C)c2c1` the activation (% of control) was 104% (inactive). In the case of `O=C(Nc1ccc(Br)cn1)c1ccc([N+](=O)[O-])o1`, the activation (% of control) is reported as 108% (inactive). In the case of `Cc1ccc2nc(SCc3cn4c(C)cc(C)nc4n3)[nH]c2c1`, the activation (% of control) is reported as 96.4% (inactive). With `N/C(=N\OC(=O)CCC1CCCCC1)c1ccccn1` the activation (% of control) was 130% (active). In the case of `COc1cc(/C=C2/C(=O)ON=C2C)ccc1OCc1cccc(F)c1`, the activation (% of control) is reported as 128% (inactive). For `COc1ccc(-c2nnc3ccc(SCc4ccccc4)nn23)cc1`, the activation (% of control) was 96.5% (inactive). In the case of `CCOC(=O)c1cc2c(=O)n3ccccc3nc2n(CC(C)C)c1=NC(=O)c1c(-c2c(F)cccc2Cl)noc1C`, the activation (% of control) is reported as 89.8% (inactive). In the case of `COc1cccc(C(=O)Nc2ccc(NC(=O)c3ccco3)cn2)c1`, the activation (% of control) is reported as 108% (inactive). In the case of `Cc1nnc(NC(=O)/C=C/c2ccco2)s1`, the activation (% of control) is reported as 105% (inactive). With `Cc1ccc(C)c(-n2ccnc2SCC(N)=O)c1` the activation (% of control) was 102% (inactive). For `Cc1ccc(NC(=O)O/N=C/c2cccc([N+](=O)[O-])c2)cc1`, the activation (% of control) was 113% (inactive). With `CCOc1ccc(NC(=O)NNC(=O)c2ccc(Cl)cc2Cl)cc1` the activation (% of control) was 97.2% (inactive). For `C/C(=N\NC(=S)NC(C)C)c1ccc(C(C)(C)C)cc1`, the activation (% of control) was 94.3% (inactive). In the case of `O=C(Cn1nnc(-c2ccccc2)n1)NCc1ccccc1`, the activation (% of control) is reported as 100% (inactive). For `COc1ccc(NC(=O)Nc2ccc3nsnc3c2)cc1`, the activation (% of control) was 146% (active). For `COc1nc(-c2ccc(Cl)cc2)ccc1-c1noc(-c2cccs2)n1`, the activation (% of control) was 108% (inactive). With `COc1cc(CN2CCN(Cc3ccc(C)cc3)CC2)c([N+](=O)[O-])cc1OC` the activation (% of control) was 90.7% (inactive). For `COC(=O)c1nc2ccccc2s1`, the activation (% of control) was 103% (inactive). For `O=c1cc(CO)oc(C(Nc2cccc(C(F)(F)F)c2)c2ccccn2)c1O` (stereo not given), the activation (% of control) was 99.4% (inactive). With `CCC(=O)Nc1ccc(C(=O)N2CCN(C(=O)c3ccco3)CC2)cc1` the activation (% of control) was 99.8% (inactive). For `COc1ccc(CCNC(=O)CN(c2ccccc2)S(C)(=O)=O)cc1`, the activation (% of control) was 98% (inactive). With `COc1ccc2oc(=O)c(C(=O)N3CCCc4ccccc43)cc2c1` the activation (% of control) was 97.1% (inactive). In the case of `Cc1nc2sc(C(=O)c3ccccc3)c(N)c2c2c1CCCC2`, the activation (% of control) is reported as 113% (inactive). For `Cc1ccc(C(=O)N/C(=C/c2cccs2)C(=O)NCC2CCCO2)cc1` (stereo not given), the activation (% of control) was 99.5% (inactive). In the case of `O=C(NCCc1ccccc1)c1ccc(NC2=NC3CS(=O)(=O)CC3S2)cc1` (stereo not given), the activation (% of control) is reported as 102% (inactive). In the case of `O=C(CSCc1cccs1)N1CCCC1`, the activation (% of control) is reported as 129% (active). In the case of `CCCNC(=O)c1ccc(Cl)c(Cl)c1`, the activation (% of control) is reported as 98.4% (inactive). For `O=C(CC1C(=O)NCCN1Cc1ccc(-c2ccccc2)cc1)NCC1CCOCC1` (stereo not given), the activation (% of control) was 102% (inactive). For `O=C(NC1CCC(O)CC1)c1ccc(S(=O)(=O)NCc2ccco2)cc1` (stereo not given), the activation (% of control) was 93.2% (inactive). In the case of `Cc1ccccc1-c1nnn(CC(=O)c2ccc(S(=O)(=O)N3CCCC3)cc2)n1`, the activation (% of control) is reported as 96.4% (inactive). For `O=C(Nc1nc(-c2cccnc2)cs1)c1ccccc1F`, the activation (% of control) was 141% (active). With `CC(C)C(=O)Nc1ccc(C(=O)NNC(=O)c2cccs2)cc1` the activation (% of control) was 102% (inactive). With `Cc1ccc(-c2cn3cc([N+](=O)[O-])ccc3n2)cc1` the activation (% of control) was 133% (active). With `CN(CCC1CCOCC1)Cc1cn[nH]c1-c1ccc(-c2ccccc2)cc1` the activation (% of control) was 115% (inactive). For `COC(=O)[C@H]1Cc2cnoc2C[C@]1(C)C(=O)O`, the activation (% of control) was 106% (inactive).
